Tests used:
Assay in all cases: DAPPL (digital affinity profiling via proximity ligation, sequencing); 10 mM Tris-HCl pH 7.5, 50 mM NaCl, 1 mM DTT, 4% glycerol, room temperature, 30 min; GST-TFs on glutathione beads, 16-mer random dsDNA library, 0.1% formaldehyde crosslink after washing; high values mean tight binding
Settings in all cases: protein: recombinant; tags: N-terminal GST; dsDNA, one strand shown
FEV = target: T1, FEV (Homo sapiens, UniProt Q99581 1-238)
T1 sequence: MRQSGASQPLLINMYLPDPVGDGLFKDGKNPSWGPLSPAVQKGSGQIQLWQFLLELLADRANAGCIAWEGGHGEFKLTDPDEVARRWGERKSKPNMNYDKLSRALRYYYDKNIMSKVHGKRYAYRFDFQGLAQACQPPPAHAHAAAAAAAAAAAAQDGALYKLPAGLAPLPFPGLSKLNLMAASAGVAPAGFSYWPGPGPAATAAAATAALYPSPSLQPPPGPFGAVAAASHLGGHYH
Procedure, shortened: (§1)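 Sequencing on an Illumina NextSeq500 followed washing, crosslinking with 0.1% formaldehyde, proximity ligation (BsaI/T4 ligase, 1 h, 37 °C) and PCR amplification of pools that had been incubated for 30 min at room temperature with 200 nmole of a random double-stranded 16-mer DNA library in Tris/NaCl/DTT/glycerol buffer. Each pool held DNA-barcoded human transcription factors, expressed in yeast as GST fusions and captured on glutathione beads, plus a tag-only sample. Binding signal is a hexamer's read frequency for a factor divided by its frequency in the tag-only sample.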

ETV5 = ETV5 (Homo sapiens, UniProt P41161 1-510)
Procedure, shortened: as §1

SPIC = target: T2, SPIC (Homo sapiens, UniProt Q8N5J4 1-248)
T2 sequence: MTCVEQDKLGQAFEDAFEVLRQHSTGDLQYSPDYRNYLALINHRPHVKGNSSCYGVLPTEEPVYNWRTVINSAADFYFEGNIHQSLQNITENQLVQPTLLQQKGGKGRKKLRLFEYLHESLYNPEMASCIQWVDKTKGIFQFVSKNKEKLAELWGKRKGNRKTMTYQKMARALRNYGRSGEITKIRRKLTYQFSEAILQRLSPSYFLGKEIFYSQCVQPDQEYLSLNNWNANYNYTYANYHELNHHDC
Procedure, shortened: as §1

ELF4 = ELF4 (Homo sapiens, UniProt Q99607 1-663)
Procedure, shortened: as §1

ELK4 = target: T3, ELK4 (Homo sapiens, UniProt P28324-2 1-405)
T3 sequence: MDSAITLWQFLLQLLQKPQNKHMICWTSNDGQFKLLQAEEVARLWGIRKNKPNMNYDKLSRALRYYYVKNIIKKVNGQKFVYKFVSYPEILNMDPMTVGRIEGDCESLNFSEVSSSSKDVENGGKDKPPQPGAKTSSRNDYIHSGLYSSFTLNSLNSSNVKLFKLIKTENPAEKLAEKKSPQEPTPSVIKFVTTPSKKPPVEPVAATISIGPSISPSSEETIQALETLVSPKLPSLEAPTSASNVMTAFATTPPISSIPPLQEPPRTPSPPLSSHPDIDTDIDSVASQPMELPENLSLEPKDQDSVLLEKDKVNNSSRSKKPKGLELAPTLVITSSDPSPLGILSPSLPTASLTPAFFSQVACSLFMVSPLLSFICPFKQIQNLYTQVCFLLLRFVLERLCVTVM
Procedure, shortened: as §1

ELF3 = target: T4, ELF3 (Homo sapiens, UniProt P78545 1-371)
T4 sequence: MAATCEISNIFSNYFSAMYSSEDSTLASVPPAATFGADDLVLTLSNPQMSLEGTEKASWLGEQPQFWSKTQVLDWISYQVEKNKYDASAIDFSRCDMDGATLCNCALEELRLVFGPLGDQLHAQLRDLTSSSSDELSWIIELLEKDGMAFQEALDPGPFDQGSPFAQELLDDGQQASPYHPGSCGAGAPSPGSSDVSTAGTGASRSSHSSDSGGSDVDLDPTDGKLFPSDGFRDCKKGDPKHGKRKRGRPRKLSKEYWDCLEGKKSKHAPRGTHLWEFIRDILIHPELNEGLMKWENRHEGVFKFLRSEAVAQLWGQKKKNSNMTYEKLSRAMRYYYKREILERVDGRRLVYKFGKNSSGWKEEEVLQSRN
Procedure, shortened: as §1

ETV1 = ETV1 (Homo sapiens, UniProt P50549 1-477)
Procedure, shortened: as §1

ERF = target: T5, ERF (Homo sapiens, UniProt P50548 1-548)
T5 sequence: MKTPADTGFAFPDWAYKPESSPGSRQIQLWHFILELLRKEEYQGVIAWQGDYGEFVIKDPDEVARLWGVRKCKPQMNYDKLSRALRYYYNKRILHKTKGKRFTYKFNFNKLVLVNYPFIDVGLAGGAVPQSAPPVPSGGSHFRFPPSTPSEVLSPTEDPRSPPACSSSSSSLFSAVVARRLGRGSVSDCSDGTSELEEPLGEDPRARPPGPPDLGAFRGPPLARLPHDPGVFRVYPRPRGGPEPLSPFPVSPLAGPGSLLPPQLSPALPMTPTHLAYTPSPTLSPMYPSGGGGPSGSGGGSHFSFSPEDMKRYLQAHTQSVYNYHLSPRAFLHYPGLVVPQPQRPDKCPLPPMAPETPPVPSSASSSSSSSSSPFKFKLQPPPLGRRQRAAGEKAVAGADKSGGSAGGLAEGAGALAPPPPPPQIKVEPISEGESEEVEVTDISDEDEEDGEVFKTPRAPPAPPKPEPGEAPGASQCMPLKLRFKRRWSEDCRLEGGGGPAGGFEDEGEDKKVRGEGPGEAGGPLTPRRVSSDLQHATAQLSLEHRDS
Procedure, shortened: as §1

ETV3L = target: T6, ETV3L (Homo sapiens, UniProt Q6ZN32 1-361)
T6 sequence: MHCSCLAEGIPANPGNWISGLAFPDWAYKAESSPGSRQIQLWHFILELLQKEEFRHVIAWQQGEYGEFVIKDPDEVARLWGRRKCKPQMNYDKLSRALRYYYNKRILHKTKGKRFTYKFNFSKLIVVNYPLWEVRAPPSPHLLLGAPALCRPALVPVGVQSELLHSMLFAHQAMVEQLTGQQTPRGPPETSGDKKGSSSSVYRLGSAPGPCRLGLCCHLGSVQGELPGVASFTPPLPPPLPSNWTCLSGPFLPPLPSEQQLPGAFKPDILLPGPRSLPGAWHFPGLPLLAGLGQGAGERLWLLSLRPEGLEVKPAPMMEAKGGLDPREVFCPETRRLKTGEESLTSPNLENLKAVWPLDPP
Procedure, shortened: as §1

ETS2 = target: T7, ETS2 (Homo sapiens, UniProt P15036 1-469)
T7 sequence: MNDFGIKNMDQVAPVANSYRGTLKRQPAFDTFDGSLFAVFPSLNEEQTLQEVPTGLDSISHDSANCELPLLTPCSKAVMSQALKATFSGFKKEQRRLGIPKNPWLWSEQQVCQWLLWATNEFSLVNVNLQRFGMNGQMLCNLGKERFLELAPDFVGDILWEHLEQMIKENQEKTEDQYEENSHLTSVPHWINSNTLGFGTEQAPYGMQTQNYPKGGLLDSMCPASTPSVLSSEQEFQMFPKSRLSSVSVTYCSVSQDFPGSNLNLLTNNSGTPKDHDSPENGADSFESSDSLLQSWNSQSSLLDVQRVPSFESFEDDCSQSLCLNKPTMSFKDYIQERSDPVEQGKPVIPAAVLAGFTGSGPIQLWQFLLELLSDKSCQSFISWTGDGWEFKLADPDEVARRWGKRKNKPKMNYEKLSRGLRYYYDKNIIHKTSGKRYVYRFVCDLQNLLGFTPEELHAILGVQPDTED
Procedure, shortened: as §1

SPDEF = target: T8, SPDEF (Homo sapiens, UniProt O95238 1-335)
T8 sequence: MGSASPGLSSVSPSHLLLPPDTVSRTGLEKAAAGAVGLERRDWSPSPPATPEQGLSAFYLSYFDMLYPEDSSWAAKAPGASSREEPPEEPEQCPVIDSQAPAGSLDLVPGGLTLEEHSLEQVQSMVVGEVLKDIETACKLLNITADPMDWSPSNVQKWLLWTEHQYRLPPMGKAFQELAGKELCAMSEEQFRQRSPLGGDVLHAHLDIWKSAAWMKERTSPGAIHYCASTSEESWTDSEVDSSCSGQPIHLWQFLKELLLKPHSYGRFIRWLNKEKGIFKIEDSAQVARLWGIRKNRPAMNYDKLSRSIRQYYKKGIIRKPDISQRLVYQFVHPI
Procedure, shortened: as §1

ETV7 = target: T9, ETV7 (Homo sapiens, UniProt Q9Y603 1-341)
T9 sequence: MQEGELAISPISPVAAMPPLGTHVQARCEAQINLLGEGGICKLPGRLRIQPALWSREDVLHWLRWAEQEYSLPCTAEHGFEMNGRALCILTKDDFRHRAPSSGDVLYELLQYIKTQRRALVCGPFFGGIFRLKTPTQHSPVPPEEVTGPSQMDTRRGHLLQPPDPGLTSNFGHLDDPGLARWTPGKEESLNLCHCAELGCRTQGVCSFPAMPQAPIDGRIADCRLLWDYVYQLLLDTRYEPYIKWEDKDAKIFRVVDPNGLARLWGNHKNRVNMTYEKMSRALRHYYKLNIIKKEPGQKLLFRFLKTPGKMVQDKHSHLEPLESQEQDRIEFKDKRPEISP
Procedure, shortened: as §1

ELF5 = target: T10, ELF5 (Homo sapiens, UniProt Q9UKW6-2 1-255)
T10 sequence: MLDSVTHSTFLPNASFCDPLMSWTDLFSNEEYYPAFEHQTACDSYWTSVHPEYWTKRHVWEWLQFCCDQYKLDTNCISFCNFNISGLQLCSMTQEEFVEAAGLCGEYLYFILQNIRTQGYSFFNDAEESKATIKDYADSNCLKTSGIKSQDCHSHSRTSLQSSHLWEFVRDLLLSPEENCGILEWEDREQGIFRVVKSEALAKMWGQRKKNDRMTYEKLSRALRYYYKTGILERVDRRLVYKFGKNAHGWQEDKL
Procedure, shortened: as §1

ETV3 = target: T11, ETV3 (Homo sapiens, UniProt P41162-2 1-143)
T11 sequence: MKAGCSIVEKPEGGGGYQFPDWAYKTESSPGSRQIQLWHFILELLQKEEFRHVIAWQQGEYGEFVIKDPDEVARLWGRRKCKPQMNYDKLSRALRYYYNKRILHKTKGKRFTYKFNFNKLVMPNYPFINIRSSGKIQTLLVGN
Procedure, shortened: as §1

ETV6 = ETV6 (Homo sapiens, UniProt P41212 1-452)
Procedure, shortened: as §1

ETV5, sequence (P41161 whole entry): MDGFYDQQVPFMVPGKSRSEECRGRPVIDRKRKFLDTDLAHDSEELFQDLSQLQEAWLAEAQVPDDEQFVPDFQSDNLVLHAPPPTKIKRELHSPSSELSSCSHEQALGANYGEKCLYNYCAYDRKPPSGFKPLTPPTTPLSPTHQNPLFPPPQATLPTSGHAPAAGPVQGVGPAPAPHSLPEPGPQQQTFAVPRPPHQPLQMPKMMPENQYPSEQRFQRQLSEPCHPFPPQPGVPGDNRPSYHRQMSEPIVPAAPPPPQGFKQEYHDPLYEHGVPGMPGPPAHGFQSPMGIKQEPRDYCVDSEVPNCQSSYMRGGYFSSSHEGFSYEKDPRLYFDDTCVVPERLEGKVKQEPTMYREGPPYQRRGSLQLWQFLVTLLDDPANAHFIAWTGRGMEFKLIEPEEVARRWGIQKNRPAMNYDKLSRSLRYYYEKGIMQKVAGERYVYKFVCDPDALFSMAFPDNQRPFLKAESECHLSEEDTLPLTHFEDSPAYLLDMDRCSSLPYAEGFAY
ETV6, sequence (P41212 whole entry): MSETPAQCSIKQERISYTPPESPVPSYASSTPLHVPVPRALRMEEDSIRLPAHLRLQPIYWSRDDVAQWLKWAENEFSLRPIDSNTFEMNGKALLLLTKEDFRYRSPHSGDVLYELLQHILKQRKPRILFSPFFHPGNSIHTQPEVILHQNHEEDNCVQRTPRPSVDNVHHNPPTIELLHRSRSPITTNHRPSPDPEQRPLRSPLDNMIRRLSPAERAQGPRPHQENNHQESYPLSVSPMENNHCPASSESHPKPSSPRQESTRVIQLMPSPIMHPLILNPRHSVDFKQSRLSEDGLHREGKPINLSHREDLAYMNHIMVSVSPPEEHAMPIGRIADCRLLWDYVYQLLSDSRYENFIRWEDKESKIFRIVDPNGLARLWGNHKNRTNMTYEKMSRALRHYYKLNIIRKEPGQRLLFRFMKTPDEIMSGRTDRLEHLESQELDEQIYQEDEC
ETV1, sequence (P50549 whole entry): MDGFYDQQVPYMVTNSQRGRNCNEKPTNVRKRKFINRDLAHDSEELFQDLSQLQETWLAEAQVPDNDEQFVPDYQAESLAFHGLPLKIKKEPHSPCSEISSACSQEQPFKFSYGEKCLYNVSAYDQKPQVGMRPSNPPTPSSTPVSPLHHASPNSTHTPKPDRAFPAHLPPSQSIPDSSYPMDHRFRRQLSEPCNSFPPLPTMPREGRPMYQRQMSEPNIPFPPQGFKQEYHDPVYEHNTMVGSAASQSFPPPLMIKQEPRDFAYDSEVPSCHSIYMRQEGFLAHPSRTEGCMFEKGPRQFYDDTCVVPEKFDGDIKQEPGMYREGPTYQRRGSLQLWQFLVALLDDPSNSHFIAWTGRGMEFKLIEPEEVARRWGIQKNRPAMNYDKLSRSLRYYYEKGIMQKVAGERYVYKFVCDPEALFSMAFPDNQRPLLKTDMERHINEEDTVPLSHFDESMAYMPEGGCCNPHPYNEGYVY
ELF4, sequence (Q99607 whole entry): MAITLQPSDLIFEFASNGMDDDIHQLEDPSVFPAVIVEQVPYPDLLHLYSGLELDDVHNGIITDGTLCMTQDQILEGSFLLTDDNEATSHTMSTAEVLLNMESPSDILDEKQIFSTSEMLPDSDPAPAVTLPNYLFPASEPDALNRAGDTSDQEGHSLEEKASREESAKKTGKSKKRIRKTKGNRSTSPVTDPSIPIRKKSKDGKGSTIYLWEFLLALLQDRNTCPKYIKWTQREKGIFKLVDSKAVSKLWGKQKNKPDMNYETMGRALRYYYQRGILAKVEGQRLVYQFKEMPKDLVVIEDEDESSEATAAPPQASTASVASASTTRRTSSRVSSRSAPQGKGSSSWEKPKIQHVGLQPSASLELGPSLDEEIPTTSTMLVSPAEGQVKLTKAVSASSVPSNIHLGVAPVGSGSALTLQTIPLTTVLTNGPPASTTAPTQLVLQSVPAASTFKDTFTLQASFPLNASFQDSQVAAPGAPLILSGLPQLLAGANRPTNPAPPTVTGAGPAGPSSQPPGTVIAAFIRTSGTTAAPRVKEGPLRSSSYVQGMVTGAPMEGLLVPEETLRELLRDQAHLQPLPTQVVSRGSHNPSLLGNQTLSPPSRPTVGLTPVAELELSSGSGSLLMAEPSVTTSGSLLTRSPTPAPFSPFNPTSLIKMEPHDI

Sequence | binding signal (FEV) | binding signal (ETV5) | binding signal (SPIC) | binding signal (ELF4) | binding signal (ELK4) | binding signal (ELF3) | binding signal (ETV1) | binding signal (ERF) | binding signal (ETV3L) | binding signal (ETS2) | binding signal (SPDEF) | binding signal (ETV7) | binding signal (ELF5) | binding signal (ETV3) | binding signal (ETV6)
CCAATG | 1.1 fold enrichment (6-mer frequency, TF over GST control) | 1.03 fold enrichment (6-mer frequency, TF over GST control) | 1.03 fold enrichment (6-mer frequency, TF over GST control) | 1.13 fold enrichment (6-mer frequency, TF over GST control) | 1.13 fold enrichment (6-mer frequency, TF over GST control) | 1.05 fold enrichment (6-mer frequency, TF over GST control) | 1.06 fold enrichment (6-mer frequency, TF over GST control) | 1.03 fold enrichment (6-mer frequency, TF over GST control) | 1.11 fold enrichment (6-mer frequency, TF over GST control) | 1.08 fold enrichment (6-mer frequency, TF over GST control) | 1.02 fold enrichment (6-mer frequency, TF over GST control) | 1.1 fold enrichment (6-mer frequency, TF over GST control) | 1.05 fold enrichment (6-mer frequency, TF over GST control) | 1.15 fold enrichment (6-mer frequency, TF over GST control) | 1.14 fold enrichment (6-mer frequency, TF over GST control)
ACAATG | 1.08 fold enrichment (6-mer frequency, TF over GST control) | 1.11 fold enrichment (6-mer frequency, TF over GST control) | 1.08 fold enrichment (6-mer frequency, TF over GST control) | 1.13 fold enrichment (6-mer frequency, TF over GST control) | 1.16 fold enrichment (6-mer frequency, TF over GST control) | 1.17 fold enrichment (6-mer frequency, TF over GST control) | 1.07 fold enrichment (6-mer frequency, TF over GST control) | 1.12 fold enrichment (6-mer frequency, TF over GST control) | 1.03 fold enrichment (6-mer frequency, TF over GST control) | 1.09 fold enrichment (6-mer frequency, TF over GST control) | 1.03 fold enrichment (6-mer frequency, TF over GST control) | 1.12 fold enrichment (6-mer frequency, TF over GST control) | 1.08 fold enrichment (6-mer frequency, TF over GST control) | 1.11 fold enrichment (6-mer frequency, TF over GST control) | 1.06 fold enrichment (6-mer frequency, TF over GST control)

— PMC7862700, “An all-to-all approach to the identification of sequence-specific readers for epigenetic DNA modifications on cytosine”
